Measurements reported in PubChem BioAssay AID1117359 (Southern Research Institute, 2015).
The whole screen tested about 1,500 compounds, of which about 460 (31%) were called active.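 Rule for the calls: active = viability at or below 80% at any tested concentration, marking the compound as toxic; inactive = the rest.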 Not all results are given here. A call without a number means that no potency is given here. Potency and affinity values are given separately.

assay: viability loss in THP-1 monocytes – THP-1 cells, cytotoxicity control for Vif-APOBEC3G degradation inhibitor project, dose response (AID 1117359); settings: THP-1 viability, CellTiter-Glo luminescence, 72 h; series mostly up to 40 µM

Row | Compound | outcome
1 | COc1ccc(CC(=O)Oc2ccc(F)c(F)c2)cc1S(=O)(=O)N1CCOCC1 | inactive
2 | O=C(NCc1ccc(F)cc1)C1CCC(CNc2c(N3CCCCC3)c(=O)c2=O)CC1 (stereo not drawn) | inactive
3 | Cc1ccc(C)c(OCCC(=O)Nc2ccccc2C(=O)NC2CC2)c1 | inactive
4 | CCC(CC)NC(=O)Nc1ccc(F)cc1F | inactive
5 | CS(=O)(=O)N(C(=O)NC(=O)NC1CCS(=O)(=O)C1)C1CCCCC1 (stereo not drawn) | inactive
6 | O=C(CNS(=O)(=O)c1ccc2ccccc2c1)Nc1ccc(F)c(F)c1F | inactive
7 | CC(C)(C)NC(=O)CSc1nnc(-c2ccccn2)n1Cc1ccccc1 | inactive
8 | COc1ccc(OC)c(NC(=O)COC(=O)c2ccc(OC)c(S(=O)(=O)N3CCOCC3)c2)c1 | inactive
9 | COc1ccc(NC(=O)c2ccc(S(=O)(=O)N3CCOCC3)o2)cc1 | inactive
10 | CC(=O)Nc1ccc2c(c1)Cc1cc(N3C(=O)C=CC3=O)ccc1-2 | inactive
11 | NC(=O)C1CCCN(CC(=O)Nc2ccccc2C(=O)NC2CC2)C1 (stereo not drawn) | inactive
12 | COC(=O)Cc1cc(=O)n(-c2nc3ccccc3[nH]2)[nH]1 | inactive
13 | CC(=O)OCCCNc1cc(Sc2nc3ccccc3s2)c2nonc2c1[N+](=O)[O-] | inactive
14 | CCCC(NCC(=O)Nc1ccccc1C(=O)NC1CC1)c1ccccc1 (stereo not drawn) | inactive
15 | Cc1ccc(-n2nc(C)c3c(C)c(CCC(=O)O)c(C)nc32)cc1 | inactive
16 | CCN(CC)CCCNC(=O)CSc1nc(-c2cccs2)cc(C(F)(F)F)n1 | inactive
17 | COCCn1c(N)c(N(Cc2ccccc2)C(=O)C2CCCCC2)c(=O)[nH]c1=O | inactive
18 | O=C(O)c1ccc(NS(=O)(=O)c2cccc(C(=O)Nc3ccc([N+](=O)[O-])cc3)c2)cc1 | inactive
19 | O=C(CSCc1ccc(Br)cc1)NC1CC1 | inactive
20 | CC(c1ccccc1)N(C)CC(=O)NC(=O)NCCC1=CCCCC1 (stereo not drawn) | inactive
21 | COC(=O)c1ccc(NC(=O)COc2cccc(-n3cnnn3)c2)cc1 | inactive
22 | CCOC(=O)c1csc(N)c1-c1ccc([N+](=O)[O-])cc1 | inactive
23 | CCOC(=O)C/C(C)=N\Nc1ccc([N+](=O)[O-])cc1[N+](=O)[O-] | inactive

Row | Compound | outcome
24 | CCOc1ccccc1NC(=O)CCS(=O)(=O)c1ccc(Br)cc1 | inactive
25 | CC(=O)N1CCN(c2nc(-c3ccco3)c3c(c2C#N)CC(C)(C)SC3)CC1 | inactive
26 | CC1CCCN(Cc2c(O)ccc3c2O/C(=C\c2ccco2)C3=O)C1 (stereo not drawn) | inactive
27 | COc1cccc(-c2nc(-c3cccs3)no2)c1 | inactive
28 | COc1ccc(C(C)=O)cc1CN1C(=O)NC2(CCCC2)C1=O | inactive
29 | O=C(O)C1Nc2c(Cl)cc(Cl)cc2C2C=CCC12 (stereo not drawn) | inactive
30 | Cc1ncc(CO)c(/C=N/NC(=O)c2cc(O)c(O)c(O)c2)c1O | inactive
31 | COc1ccc(C(=O)N/N=C/c2cccnc2)cc1 | inactive
32 | CCOC(=O)c1nn(-c2ccc(Cl)cc2Cl)c(=N)c(C#N)c1C | inactive
33 | CSc1ncccc1C(=O)NCc1nnc2ccccn12 | inactive
34 | COC(=O)C1=C(C)NC(=O)NC1c1ccc2c(c1)OCO2 (stereo not drawn) | inactive
35 | Cc1cc(C)n2nc(SC(C)C(=O)N3CCCC3)nc2n1 (stereo not drawn) | inactive
36 | O=C(COC(=O)c1ccccc1Br)Nc1nnc(-c2ccccc2)o1 | inactive
37 | O=C(Nc1ccc(F)cc1F)c1noc2c1CCC2 | inactive
38 | CCOc1cccc(=O)c2c(C)n(C)c(C)c12 | inactive
39 | CCOC(=O)Cn1nc(-c2ccccc2)c2cnc3ccc(C)cc3c21 | inactive
40 | COc1ccc(/C=C/C(=O)NC(=S)Nc2ccccn2)cc1 | inactive
41 | C[C@@H]1CCCCO[C@H](CN(C)C(=O)c2ccccc2)[C@@H](C)CN([C@H](C)CO)C(=O)c2cc(NC(=O)NC3CCCCC3)ccc2O1 | inactive
42 | COc1cccc(/C=N/n2c(-c3cc(C)[nH]n3)n[nH]c2=S)c1 | inactive
43 | CS(=O)(=O)N1CCCCC1CCN1CCCCC1 (stereo not drawn) | inactive
44 | CCOC(=O)COn1c(=O)c(-c2ccc(Cl)cc2)[n+]([O-])c2ccccc21 | inactive
45 | CCOC(=O)c1cccc2c(=O)c(C(=O)c3ccc(Cl)cc3)c(C(=O)OC)[nH]c12 | inactive
46 | CNC(=O)C(=O)N/N=C/c1cccnc1 | inactive

Row | Compound | outcome
47 | COc1cccc(CN2CCSCC2)c1 | inactive
48 | CCNC(=S)Nc1cccc(S(=O)(=O)NC2=NCCC2)c1 | inactive
49 | CC(=O)NCCn1c(SCC(=O)Nc2ccc(C)cc2)nc2ccccc2c1=O | inactive
50 | CC(=O)N1CCN(c2ccc(NCc3ccc(F)cc3)cc2)CC1 | inactive
51 | CCC(NC(=O)Nc1ccc(O)cc1)(C(F)(F)F)C(F)(F)F | inactive
52 | O=C1/C(=C/c2ccco2)SC(=S)N1c1cccnc1 | inactive
53 | O=S(=O)(O)c1cc(O)c2c(O)c(N=Nc3cc(Cl)ccc3O)c(S(=O)(=O)O)cc2c1 | inactive
54 | Cc1ccccc1OCCC(=O)Nc1ccccc1C(=O)NC1CC1 | inactive
55 | CC(=O)Nc1ccc(OCC(=O)N2CCc3ccccc3C2)cc1 | inactive
56 | O=C(Nc1nnc(SCc2c(Cl)cccc2Cl)s1)c1cccc([N+](=O)[O-])c1 | inactive
57 | Cc1ccc(N2CC(NC(=O)N3CCN(C(=O)c4ccco4)CC3)CC2=O)cc1 (stereo not drawn) | inactive
58 | O=C(OCC(=O)N1CCN(C(=O)c2ccco2)CC1)c1cc(-c2ccco2)nc2ccccc12 | inactive
59 | COc1cccc(CN2CCNC(=O)C2CC(=O)NCCn2nc(C)cc2C)c1OC (stereo not drawn) | inactive
60 | Cc1ccccc1C(=O)NCC(=O)OC(C)C(=O)NC(C)CCc1ccccc1 (stereo not drawn) | inactive
61 | O=C(Nc1nc(-c2ccco2)c(-c2ccco2)s1)C1CCC1 | inactive
62 | c1ccc(CSc2nnc(-c3ccco3)c(-c3ccco3)n2)cc1 | inactive
63 | CC(C)C[C@H](NC(=O)c1nc[nH]c1C(=O)N1CCN(c2ccccc2)CC1)C(=O)OC(C)(C)C | inactive
64 | O=C(c1ccc2c(c1)[nH]c(=S)n1c3ccccc3nc21)N1CCN(c2cccc(Cl)c2)CC1 | inactive
65 | COc1ccccc1N1CCN(C(=O)C(F)F)CC1 | inactive
66 | Cc1cccc(N2CCN(CC(O)COc3ccc(Cl)cc3)CC2)c1 (stereo not drawn) | inactive
67 | COc1cccc(=O)c2c(C)n(-c3ccc(C(=O)O)cc3)c(C)c12 | inactive
68 | COc1cc(C(=O)Nc2ccc(N3CCCS3(=O)=O)cc2)c([N+](=O)[O-])cc1OC | inactive
